“And” between values parts separate entries of the source, which are not always exact repeats. Identical values can stand only once. Records with an inconclusive call do not appear. The source made the active and inactive calls. Unless noted, calls come from the whole dose curve; as a rule, active = well fitted curve in the direction sought with a large enough effect in the repeat runs; inconclusive = weak or mixed curves; inactive = no such curve, though single readings can be large; an effect the other way counts as inactive or inconclusive.
Experiments:
[1] = qHTS assay to identify small molecule agonists of H2AX (AID 1224845; active = well fitted activation curve with a large enough effect in the signal ratio in the repeat runs, not every such curve was filed as active; the % refers to the signal ratio)
In short: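 Wild-type CHO-K1 cells, plated overnight, exposed 3hr at 37C to 15 concentrations (0.76% DMSO final). Lysed, then HTRF anti-pH2AX (S139) cryptate and anti-H2AX-d2 antibodies, 24 hr room temperature; 665/620 nm emission read.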

[2] = qHTS assay to identify small molecule agonists of the hypoxia (HIF-1) signaling pathway (AID 1224846; active = well fitted activation curve with a large enough effect in the signal ratio in the repeat runs, not every such curve was filed as active; the % refers to the signal ratio)
In short: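 ME-180 HRE-bla reporter cells; compounds in DMSO, 17 h at 37C; read-out beta-lactamase via CCF4-AM FRET.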

[3] = qHTS assay to identify small molecule agonists of H2AX - cell viability counter screen (AID 1224847; calls by dose curve; note: top concentration of the series differs between compounds; nearly all actives have a fitted effect of over 30% in size)
In short: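 For this counter screen, overnight-attached CHO-K1 cells received test compounds (15 concentrations, 0.76% DMSO final); 3 hr later at 37C, CellTiter-Glo reagent was added and luminescence recorded after 30 min at room temperature.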

[4] = qHTS assay to identify small molecule agonists of the estrogen related receptor (ERR) signaling pathway from Tox21 library (AID 1224849; calls by dose curve; note: nearly all actives have a fitted effect of over 15% in size); conditions: ERR reporter cell line, ONE-Glo luciferase, 18 h
In short: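 Luciferase activity in ERR pathway reporter cells served as the agonist readout; exposure lasted 18 h at 37 C, with ONE-Glo detection after 30 min at room temperature.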

[5] = qHTS RealTime-Glo MT Cell Viability Assay in HepG2 cells - 24 hour (AID 1224867); note: nearly all actives have a fitted effect of over 50% in size
In short: (§1)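 HepG2 cells (600/well) were dispensed with RealTime-Glo reagents, incubated 5 h at 37 °C, then treated with compounds in DMSO for up to 40 h. Nonlytic NanoLuc luminescence reflecting viable cells was read at each stated time point.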

[6] = qHTS RealTime-Glo MT Cell Viability Assay in HEK293 cells - 32 hour (AID 1224868); note: top concentration of the series differs between compounds; nearly all actives have a fitted effect of over 50% in size
In short: (§2)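 HEK293 cells seeded with NanoLuc/prosubstrate reagent, rested 5 h at 37 C, then dosed and kept at 37 C up to 40 h. Nonlytic real-time luminescence from viable cells read at 0, 8, 16, 24, 32 and 40 h.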

[7] = A CellTox Green Cytotoxicity Assay to monitor cytotoxicity in HEK293 cells - 0 hour (AID 1224869); note: nearly all actives have a fitted effect of over 50% in size
In short: (§3)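 Real-time, in one plate: 600 HEK293 cells/well with dead-cell DNA dye, pinned compound after 5 h, 37 C incubation over 40 h; viable cells give no appreciable fluorescence.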

[8] = qHTS RealTime-Glo MT Cell Viability Assay in HepG2 cells - 40 hour (AID 1224870); note: nearly all actives have a fitted effect of over 50% in size
In short: (§4)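 HepG2 cells (600/well) mixed with RealTime-Glo MT reagent, settled 5 h at 37 C/5% CO2 before compound addition. Nonlytic NanoLuc luminescence from viable-cell prosubstrate reduction read repeatedly during 40 h treatment at 37 C.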

[9] = A CellTox Green Cytotoxicity Assay to monitor cytotoxicity in HEK293 cells - 40 hour (AID 1224871); note: nearly all actives have a fitted effect of over 45% in size
In short: as §3

[10] = qHTS RealTime-Glo MT Cell Viability Assay in HEK293 cells - 16 hour (AID 1224872)
In short: as §2

[11] = qHTS RealTime-Glo MT Cell Viability Assay in HepG2 cells - 8 hour (AID 1224873); note: nearly all actives have a fitted effect of over 55% in size
In short: as §4

[12] = A CellTox Green Cytotoxicity Assay to monitor cytotoxicity in HEK293 cells - 24 hour (AID 1224875); note: nearly all actives have a fitted effect of over 45% in size
In short: as §3

[13] = A CellTox Green Cytotoxicity Assay to monitor cytotoxicity in HepG2 cells - 16 hour (AID 1224876); note: nearly all actives have a fitted effect of over 45% in size
In short: (§5)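 Cytotoxicity was tracked as dead-cell DNA fluorescence in HepG2 cells treated with test compounds at 37 C; each time-point value comes from one kinetic series spanning 0, 8, 16, 24, 32 and 40 h.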

[14] = A CellTox Green Cytotoxicity Assay to monitor cytotoxicity in HepG2 cells - 24 hour (AID 1224878); note: nearly all actives have a fitted effect of over 45% in size
In short: as §5

[15] = A CellTox Green Cytotoxicity Assay to monitor cytotoxicity in HepG2 cells - 40 hour (AID 1224879); note: nearly all actives have a fitted effect of over 40% in size
In short: as §5

[16] = qHTS RealTime-Glo MT Cell Viability Assay in HEK293 cells - 0 hour (AID 1224880)
In short: (§6)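 Kinetic, non-lysing viability readout. Seed HEK293 (600/well) with reagent, incubate 5 h at 37 C/5% CO2, pin 23 nL compound in DMSO, incubate at 37 C, read luminescence at 0, 8, 16, 24, 32, 40 h.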

[17] = A CellTox Green Cytotoxicity Assay to monitor cytotoxicity in HEK293 cells - 32 hour (AID 1224881); note: nearly all actives have a fitted effect of over 40% in size
In short: as §3

[18] = qHTS RealTime-Glo MT Cell Viability Assay in HEK293 cells - 40 hour (AID 1224874); conditions: RealTime-Glo luminescence; max response: stronger effect = lower value; note: nearly all actives have a fitted effect of over 50% in size
In short: as §6

[19] = qHTS RealTime-Glo MT Cell Viability Assay in HepG2 cells - 32 hour (AID 1224877); note: nearly all actives have a fitted effect of over 55% in size
In short: as §1

[20] = qHTS assay to identify small molecule antagonists of the estrogen related receptor (ERR) signaling pathway from Tox21 library (AID 1224848); note: nearly all actives have a fitted effect of over 50% in size
In short: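 Compounds dissolved in DMSO are pin-transferred onto ERR reporter cells (2,000 per well) that have settled for 6 h at 37 C. Plates then incubate 18 h at 37 C before ONE-Glo luciferase reagent and a luminescence read 30 min later.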
% is set by controls: 0 for no effect and ±100 for the full control effect.

CN(C)C(=O)Nc1cccc(OC(=O)NC(C)(C)C)c1
inactive: Potency [1] | outcome [2] | Potency [3] | activity change, positive = activation ([4]; at 92.4 µM (top of the series)) -15.7% | Potency [5] | Potency [6] | Potency [7] | Potency [8] | Potency [9] | Potency [10] | Potency [11] | Potency [12] | Potency [13] | Potency [14] | Potency [15] | outcome [16] | Potency [17]

CCCCCCCCP(=O)(O)O
inactive: Potency [1] | outcome [2] | Potency [3] | Potency [5] | Potency [6] | Potency [7] | Potency [8] | Potency [9] | Potency [10] | Potency [11] | max response [18] -9.79% | Potency [12] | Potency [13] | Potency [19] | Potency [14] | Potency [15] | outcome [16] | Potency [17]

CC(C)(c1ccccc1)c1cc(-n2nc3ccccc3n2)c(O)c(C(C)(C)c2ccccc2)c1
inactive: Potency [1] | outcome [2] | Potency [3] | Potency [5] | Potency [6] | Potency [7] | Potency [8] | Potency [9] | Potency [10] | Potency [11] | max response [18] 12.9% | Potency [12] | Potency [13] | Potency [19] | Potency [14] | Potency [15] | outcome [16] | Potency [17]

COC(=O)Cc1ccccc1
inactive: Potency [1] | outcome [2] | Potency [3] | Potency [5] | Potency [6] | Potency [7] | Potency [8] | Potency [9] | Potency [10] | Potency [11] | max response [18] 7.1% | Potency [12] | Potency [13] | Potency [19] | Potency [14] | Potency [15] | outcome [16] | Potency [17]

NNCCO
inactive: Potency [1] | outcome [2] | Potency [3] | Potency [20] | Potency [5] | Potency [6] | Potency [7] | Potency [8] | Potency [9] | Potency [10] | Potency [11] | max response [18] -1.69% | Potency [12] | Potency [13] | Potency [14] | Potency [15] | outcome [16] | Potency [17]

CCCN(CCC)c1c([N+](=O)[O-])cc(C(C)C)cc1[N+](=O)[O-]
inactive: Potency [1] | outcome [2] | Potency [3] | Potency [5] | Potency [6] | Potency [7] | Potency [8] | Potency [9] | Potency [10] | Potency [11] | max response [18] 9.58% | Potency [12] | Potency [13] | Potency [19] | Potency [14] | Potency [15] | outcome [16] | Potency [17]

COC(=O)C1(O)c2ccccc2-c2ccccc21
inactive: Potency [1] | outcome [2] | Potency [3] | Potency [5] | Potency [6] | Potency [7] | Potency [8] | Potency [9] | Potency [10] | Potency [11] | max response [18] -22.2% | Potency [12] | Potency [13] | Potency [19] | Potency [14] | Potency [15] | outcome [16] | Potency [17]

O=C(O)c1cc(I)cc(I)c1I
inactive: Potency [1] | outcome [2] | Potency [3] | Potency [5] | Potency [6] | Potency [7] | Potency [8] | Potency [9] | Potency [10] | Potency [11] | max response [18] -4.51% | Potency [12] | Potency [13] | Potency [19] | Potency [14] | Potency [15] | outcome [16] | Potency [17]

FC(Cl)(Cl)C(F)(Cl)Cl
inactive: Potency [1] | outcome [2] | Potency [3] | Potency [5] | Potency [6] | Potency [7] | Potency [8] | Potency [9] | Potency [10] | Potency [11] | max response [18] -10.6% | Potency [12] | Potency [13] | Potency [19] | Potency [14] | Potency [15] | outcome [16] | Potency [17]

CC(Oc1cccc(Cl)c1)C(=O)O (stereo not given)
inactive: Potency [1] | outcome [2] | Potency [3] | Potency [5] | Potency [6] | Potency [7] | Potency [8] | Potency [9] | Potency [10] | Potency [11] | max response [18] 9.01% | Potency [12] | Potency [13] | Potency [19] | Potency [14] | Potency [15] | outcome [16] | Potency [17]

OCCSSCCO
inactive: Potency [1] | outcome [2] | Potency [3] | Potency [5] | Potency [6] | Potency [7] | Potency [8] | Potency [9] | Potency [10] | Potency [11] | max response [18] 3.99% | Potency [12] | Potency [13] | Potency [19] | Potency [14] | Potency [15] | outcome [16] | Potency [17]

OC[P+](CO)(CO)CO
inactive: Potency [1] | outcome [2] | Potency [3] | Potency [5] | Potency [6] | Potency [7] | Potency [8] | Potency [9] | Potency [10] | Potency [11] | max response [18] 5.15% and -10.7% | Potency [12] | Potency [13] | Potency [19] | Potency [14] | Potency [15] | outcome [16] | Potency [17]

C[C@H]1[C@@H]2Cc3ccc(O)cc3[C@@]1(C)CCN2C
inactive: Potency [1] | outcome [2] | Potency [3] | Potency [20] | activity change, positive = activation ([4]; at 240 µM (top of the series)) 8.81% | Potency [5] | Potency [7] | Potency [8] | Potency [10] | Potency [11] | Potency [12] | Potency [13] | Potency [19] | Potency [14] | Potency [15] | outcome [16] | Potency [17]

SCc1ccccc1
inactive: Potency [1] | outcome [2] | Potency [3] | Potency [5] | Potency [6] | Potency [7] | Potency [8] | Potency [9] | Potency [10] | Potency [11] | max response [18] 5.57% | Potency [12] | Potency [13] | Potency [19] | Potency [14] | Potency [15] | outcome [16] | Potency [17]

From PubChem BioAssay (Tox21)
